Sampled rows, rich in hits. Any-hit rate of the full collection: about 7.6%.
p53 reactivator – qHTS assay for re-activators of p53 using a Luc reporter; H1299 p53-A138V BP100-luciferase reporter, luminescence, 24 h; Potency, µM (titrated, usually from 92.2 µM), for the others: top-dose activity change, positive = activation, usual class: activators; 320,000 compounds, 0.063% hits; note: potency is the fitted concentration of half-maximal effect; % of control where 0% means no effect; nearly all actives have a fitted effect of over 45% in size
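p53-null H1299 cells stably carrying temperature-sensitive p53-A138V and a BP100-luciferase reporter were pinned with compounds (4-point, 1:5 series) and held 24 hrs at 37 deg C. Luminescence was read 10 min after detection reagent.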
BRCA1 expr act – qHTS Assay to Identify Small Molecule Activators of BRCA1 Expression | 380,000 compounds, 1.1% hits | AID 624202, 2012 | MCF7-BRCA1-FFLuc reporter, luminescence, 48 h; response scale: scaled: vehicle 0%, 10 µM genistein 100% | Potency, µM (top dose mostly 46.1 µM), inactives show at the top dose activation, actives largely listed as activators; note: potency is the fitted concentration of half-maximal effect; nearly all actives have a fitted effect of over 80% in size
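Luminescence from a BRCA1-driven firefly luciferase in MCF7 cells was the read-out, taken 15 min after substrate addition following 48 h compound exposure at 37 °C. Data were normalized to a 10 microM genistein control and DMSO vehicle.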
ELG1 DNA repair – qHTS screen for small molecules that inhibit ELG1-dependent DNA repair in human embryonic kidney (HEK293T) cells expressing luciferase-tagged ELG1 | HEK293T ELG1-luciferase reporter, luminescence, 16 h; DNA damage induced by 5-fluorouridine | Potency, µM (highest dose often 46.1 µM), without a hit: at the highest dose activity change, negative = inhibition, usual class: inhibitors | 330,000 compounds, 2.3% hits; note: potency is the fitted concentration of half-maximal effect; % is set by controls: 0 for no effect and ±100 for the full control effect; nearly all actives have a fitted effect of over 55% in size
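Overnight (16 hr) co-exposure of 2,000 cells/well to 5-fluorouridine and compound at 37 °C preceded detection. Luciferase was quantified via ONE-Glo luminescence; loss of signal denotes inhibition.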
VP16 counter – VP16 counterscreen qHTS for inhibitors of ROR gamma transcriptional activity; Drosophila S2 Gal4-VP16 UAS-luciferase, luminescence, 20 h; Potency, µM (highest dose often 53.6 µM), without a hit: at the highest dose activity, negative = inhibition, usual class: inhibitors; 310,000 compounds, 3.5% hits; AID 2546, 2010;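 note: Gal4-VP16 expression switched on by copper sulfate through the metallothionein promoter; potency is the fitted concentration of half-maximal effect; % is set by controls: 0 for no effect and ±100 for the full control effect; nearly all actives have a fitted effect of over 50% in size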
Giardia kill – Small Molecules that selectively kill Giardia lamblia: qHTS; 340,000 compounds, 0.15% hits; AID 540267, 2011; activity change, % at 7.66 µM, hits read low; Giardia lamblia trophozoite viability; in the data active = activity change below about -80%; inconclusive = between about -30% and that limit;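 note: parasites exposed to compound for two days anaerobically before the ATP read; % is set by controls: 0 for no effect and ±100 for the full control effect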
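Killing of trophozoites was scored by loss of ATP luminescence after a 48 hrs anaerobic exposure to compounds at 37 deg C, using 100 cells per well.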
RORgamma inh – qHTS for inhibitors of ROR gamma transcriptional activity; Nuclear receptor ROR-gamma (Mus musculus), P51450; Drosophila S2 Gal4-RORgamma UAS-luciferase reporter, 20 h; Potency, µM (series often up to 53.6 µM), for the others: top-dose activity change, negative = inhibition, hits mostly inhibitors; 310,000 compounds, 5.4% hits; AID 2551, 2010; note: potency is the fitted concentration of half-maximal effect; % is set by controls: 0 for no effect and ±100 for the full control effect; nearly all actives have a fitted effect of over 60% in size
Target sequence (P51450 whole entry, looked up, the tested form may be a part): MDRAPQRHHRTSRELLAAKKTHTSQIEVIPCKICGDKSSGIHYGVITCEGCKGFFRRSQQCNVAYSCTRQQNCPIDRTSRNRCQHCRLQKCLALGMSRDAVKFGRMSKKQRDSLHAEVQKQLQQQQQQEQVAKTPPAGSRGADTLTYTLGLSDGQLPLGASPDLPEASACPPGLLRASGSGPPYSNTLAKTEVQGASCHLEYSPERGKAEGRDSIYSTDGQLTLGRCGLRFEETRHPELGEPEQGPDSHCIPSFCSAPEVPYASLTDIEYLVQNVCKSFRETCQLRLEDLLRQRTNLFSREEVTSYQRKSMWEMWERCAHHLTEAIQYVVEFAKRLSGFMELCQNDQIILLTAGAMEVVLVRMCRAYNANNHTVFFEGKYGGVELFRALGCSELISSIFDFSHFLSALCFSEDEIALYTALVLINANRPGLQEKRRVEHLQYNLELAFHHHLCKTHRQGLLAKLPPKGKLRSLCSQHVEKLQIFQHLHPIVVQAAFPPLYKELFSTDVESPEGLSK
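Stable Schneider cell line, Gal4 DNA-binding domain fused to ROR gamma, UAS-luciferase. Cmpd 1 hr RT → CuSO4 700 uM final → 20 hr RT → luciferase reagent 10 min → luminescence.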
ELG1 FLuc counter – qHTS screen for small molecules that inhibit ELG1-dependent DNA repair: Hit Confirmation in Cell-Based Luciferin Assay; Potency, µM (titrated, usually from 46.1 µM), for the others: top-dose activity change, negative = inhibition, most hits filed as inhibitors; 350 compounds, 3% hits; cell-free firefly luciferase luminescence counter-screen, ViewLux; shares compounds with ELG1 DNA repair; note: potency is the fitted concentration of half-maximal effect; % is set by controls: 0 for no effect and ±100 for the full control effect
ELG1-Luc inh – HTS assay for small molecules that inhibit ELG1-dependent DNA repair in human embryonic kidney (HEK293T) cells expressing luciferase-tagged ELG1: Hit Confirmation. shares compounds with ELG1 DNA repair. HEK293T ELG1-luciferase levels, luminescence; cells co-treated with 5-fluorouridine. Potency, µM (titrated, usually from 46.1 µM), inactives show at the top dose activity change, negative = inhibition, actives largely listed as inhibitors. 670 compounds, 68% hits. AID 624248, 2012; note: potency is the fitted concentration of half-maximal effect; % is set by controls: 0 for no effect and ±100 for the full control effect; nearly all actives have a fitted effect of over 55% in size
ELG1 MMS Luc – MMS-stimulated human ELG1 repair inhibition, confirmed | shares compounds with ELG1 DNA repair | HEK293T luciferase-tagged ELG1 level, MMS stimulated | Potency, µM (series often up to 46.1 µM), for inactives: at the top dose activity change, negative = inhibition, most hits filed as inhibitors | 670 compounds, 53% hits | AID 624249; note: potency is the fitted concentration of half-maximal effect; % is set by controls: 0 for no effect and ±100 for the full control effect; nearly all actives have a fitted effect of over 60% in size
ELG1 5FU viab – qHTS screen for small molecules that inhibit ELG1-dependent DNA repair: Hit Confirmation with 5FU Viability; shares compounds with ELG1 DNA repair; Potency, µM (highest dose often 46.1 µM), inactives show at the top dose activity change, negative = viability loss, usual class: cytotoxic; cell viability with 5-FU, ELG1-dependent repair; AID 624250, 2012; 670 tested, under 10 active;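 note: ELG1-luc HEK293T cells cotreated with 5-fluorouridine at 10 µM final; potency is the fitted concentration of half-maximal effect; viability measured 16 h after compound addition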
ELG1 MMS cell – qHTS screen for small molecules that inhibit ELG1-dependent DNA repair: Hit Confirmation with MMS Viability. shares compounds with ELG1 DNA repair. Cell viability with MMS, ELG1-dependent DNA repair. Potency, µM (doses to about 46.1 µM), for inactives: at the top dose activity change, negative = viability loss, actives largely listed as cytotoxic. 670 compounds, 33% hits. AID 624251, 2012;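 note: ELG1-luc HEK293T cells co-treated with 10 µM MMS; potency is the fitted concentration of half-maximal effect; viability read 16 h after compound addition; % is set by controls: 0 for no effect and ±100 for the full control effect; nearly all actives have a fitted effect of over 60% in size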
Cell viab unstim – qHTS screen for small molecules that inhibit ELG1-dependent DNA repair: Hit Confirmation with Unstimulated Viability Assay | shares compounds with ELG1 DNA repair | cell viability counter-screen, unstimulated, luminescence | Potency, µM (highest dose often 45.9 µM), without a hit: top-dose activity change, negative = loss of viability, most hits filed as cytotoxic | 900 compounds, 8% hits | AID 624252, 2012;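 note: potency is the fitted concentration of half-maximal effect; compound exposure lasted 16 hours before reading; % is set by controls: 0 for no effect and ±100 for the full control effect; nearly all actives have a fitted effect of over 55% in size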
FLuc biochem – qHTS screen for small molecules that inhibit ELG1-dependent DNA repair: Hit Confirmation in Biochemical Luciferin Assay | purified firefly luciferase, luminescence counter-screen | Potency, µM (doses to about 57.5 µM), inactives show at the highest dose activity, negative = inhibition, actives largely listed as inhibitors | 350 compounds, 10% hits | AID 624253, 2012 | shares compounds with ELG1 DNA repair; note: potency is the fitted concentration of half-maximal effect; % is set by controls: 0 for no effect and ±100 for the full control effect
Active calls of the source: *; ? = inconclusive; . = not tested or not shown. Unless noted, calls come from the whole dose curve; as a rule, active = well fitted curve in the direction sought with a large enough effect; inconclusive = small, poorly fitted or top-dose-only effect, or another doubt; inactive = no such curve, though single readings can be large; an effect the other way counts as inactive or inconclusive.

SMILES	p53 reactivator	BRCA1 expr act	ELG1 DNA repair	VP16 counter	Giardia kill	RORgamma inh	ELG1 FLuc counter	ELG1-Luc inh	ELG1 MMS Luc	ELG1 5FU viab	ELG1 MMS cell	Cell viab unstim	FLuc biochem
COc1cc2c(C#CCCCO)c(-c3ccsc3)oc(=O)c2cc1OC	-2%	-2%	4.1µM*	.	8	.	.	6.3µM*	?	-1%	?	?	.
Cc1cc(N2CCN(C)CC2)nc2ccc(NC(=S)N3CCN(c4ccc(Cl)cc4)CC3)cc12	2%	-10%	-13%	?	?	?	.	.	.	.	.	.	.
CCOc1ccc(-c2[nH]ncc2-c2ccc(OC)c(OC)c2)c(O)c1	-5%	-83%	2.3µM*	?	2	?	.	13µM*	?	-4%	?	?	.
c1ccc(-c2nn3c(-c4ccccc4)nnc3o2)cc1	.	-26%	.	.	.	.	.	.	.	.	.	.	.
COc1ccc(N2CCN(C(=O)C3CCCN(c4ncnc5c4nc4n5CCCCC4)C3)CC2)cc1 (stereo not drawn)	-9%	4%	3.7µM*	-11%	1	40%	56%	10µM*	?	?	-7%	?	-4%
COc1ccc(/C=C/c2ccc3ccccc3n2)cc1OC	.	-24%	.	.	.	.	36%	.	.	.	.	?	?
COc1cc(C)c(Br)cc1S(=O)(=O)NCc1ccncc1	-8%	-15%	1.6µM*	-20%	-17	?	-6%	-7%	3.2µM*	-7%	3.2µM*	?	-1%

Screening data: PubChem, National Center for Advancing Translational Sciences (NCATS)
